Records with an inconclusive call do not appear. Where a call stands in place of a potency, no number is given. Active and inactive are the calls of the source. Calls follow the shape of the dose curve; as a rule, active = well fitted cell-killing curve with a large enough effect; inconclusive = small, poorly fitted or top-dose-only effect, or effect the other way; inactive = no such curve, though single readings can be large or run the other way.
assay: Quantitative High-Throughput drug screen in 47 multiple myeloma cell lines against the NCATS MIPE library collection: ARD_JJKsccE7 cell viability assay (AID 1918929); conditions: ARD myeloma cell line viability, CellTiter-Glo, 48 h; series mostly up to 45.8 µM
Text: PI: Beverly A. Mock Ph.D.
Laboratory of Cancer Biology and Genetics,
Center for Cancer Research, National Cancer Institute,
National Institute of Health, Bethesda, Maryland
Drug resistance and disease progression are common in multiple myeloma (MM) patients, underscoring the need for new therapeutic combinations. […] We hypothesized that effective combinations would reduce MYC expression and enhance p16 activity. […] These preclinical data identify potentially useful drug combinations for evaluation in drug-resistant MM and reveal potential mechanisms of combined drug sensitivity.
Described herein is the primary MIPE qHTS used to cherrypick compounds. Validated compounds were then further tested for potential synergistic activiy.
[1] Peat TJ, Gaikwad SM, Dubois W, Gyabaah-Kessie N, Zhang S, Gorjifard S, Phyo Z, Andres M, Hughitt VK, Simpson RM, Miller MA, Girvin AT, Taylor A, Williams D, D'Antonio N, Zhang Y, Rajagopalan A, Flietner E, Wilson K, Zhang X, Shinn P, Klumpp-Thomas C, McKnight C, Itkin Z, Chen L, Kazandijian D, Zhang J, Michalowski AM, Simmons JK, Keats J, Thomas CJ, Mock BA. Drug combinations identified by high-throughput screening promote cell cycle transition and upregulate Smad pathways in myeloma. Cancer Lett. 2023 Aug 1;568:216284. doi: 10.1016/j.canlet.2023.216284. Epub 2023 Jun 24. PMID: 37356470; PMCID: PMC10408729.
SEQUENCE No. (e.g., 1, 2, 3, etc.); […] (e.g., Cells, Incubation, Reagent, etc.); VALUE and DESCRIPTION.
1; Cells; 5 uL; white, solid bottom 1536-well Greiner assay plate.
2; Compounds; 23 nL; Kalypsis pin tool (Wako USA) equipped with a 1536-well pin head to transfer to the assay plates.
3; Incubation; 48 hours; 37C incubation.
4; Reagent;5uL; CellTiter Glo (Promega).
5; Detector; 425V; Luminescence; Viewlux PerkinElmer.
NOTES (numbers refer to Sequence numbers above)
1. The cell-based screening methods employed in this study were like those previously published. Briefly, the corresponding myeloma cell lines were screened in 1,536-well plates with 500 cells, 5-uL per well for inhibition of cell viability (assessed by measuring ATP levels with CellTiterGlo).
2. NCATS MIPE 4.0 library of approved and investigational drugs were added using the Kalypsis pin tool. Wells treated with DMSO only for 100% viability and media only wells for 0% viability were used as controls.
3. The assay plates were covered and incubated for 48 hours in a 37C, 5% CO2 incubator with controlled humidity.
4. After 48 hours, CellTilter-GloTM luminescent substrate mix (Promega) reagent was added to the assay plate and plates we incubated for 5 min at room temperature.
5. Signal was measured as median relative luminescence units on a ViewLux (PerkinElmer) multiplate reader.
[1] Heske CM, Davis MI, Baumgart JT, Wilson K, Gormally MV, Chen L, Zhang X, Ceribelli M, Duveau DY, Guha R, Ferrer M, Arnaldez FI, Ji J, Tran HL, Zhang Y, Mendoza A, Helman LJ, Thomas CJ. Matrix Screen Identifies Synergistic Combination of PARP Inhibitors and Nicotinamide Phosphoribosyltransferase (NAMPT) Inhibitors in Ewing Sarcoma. Clin Cancer Res. 2017 Dec 1;23(23):7301-7311. doi: 10.1158/1078-0432.CCR-17-1121. Epub 2017 Sep 12. PMID: 28899971; PMCID: PMC6636827.
Potency is read from the fitted curve at half-maximal effect.

Row | Compound | Potency
1 | Cc1ccc(C(=O)Nc2ccc(S(=O)(=O)O)c3cc(S(=O)(=O)O)cc(S(=O)(=O)O)c23)cc1NC(=O)c1cccc(NC(=O)Nc2cccc(C(=O)Nc3cc(C(=O)Nc4ccc(S(=O)(=O)O)c5cc(S(=O)(=O)O)cc(S(=O)(=O)O)c45)ccc3C)c2)c1 | inactive
2 | COc1ccccc1OCC(O)CN1CCN(CC(=O)Nc2c(C)cccc2C)CC1 (stereo not given) | inactive
3 | NS(=O)(=O)c1cc2c(cc1Cl)NCNS2(=O)=O | inactive
4 | CC1(CN2CCC(n3c(=O)[nH]c4ccccc43)CC2)OCc2ccccc2-n2cccc21 (stereo not given) | inactive
5 | CC(C)Cc1ccc(C(C)C(=O)O)cc1 (stereo not given) | inactive
6 | CN1CCC(=C2c3ccccc3CC(=O)c3sccc32)CC1 | inactive
7 | NCCCCCC(=O)O | inactive
8 | Cn1c(=O)c2c(ncn2C)n(C)c1=O | inactive
9 | CC(C)NCC(O)c1ccc(O)c(O)c1 (stereo not given) | 5.9 µM (active)
10 | O=C(C1CCCCC1)N1CC(=O)N2CCc3ccccc3C2C1 (stereo not given) | inactive
11 | CN(C)C(=N)N=C(N)N | inactive
12 | Cc1ccc(-c2cc(C(F)(F)F)nn2-c2ccc(S(N)(=O)=O)cc2)cc1 | inactive
13 | CC(COc1ccccc1)N(CCCl)Cc1ccccc1 (stereo not given) | 16.6 µM (active)
14 | COc1ccc(C2CNC(=O)C2)cc1OC1CCCC1 (stereo not given) | inactive
15 | CCC1(c2ccccc2)C(=O)NCNC1=O | 14.8 µM (active)
16 | CC12CC3CC(C)(C1)CC(N)(C3)C2 | inactive
17 | Cc1cc(C(C)(C)C)c(O)c(C)c1CC1=NCCN1 | inactive
18 | CC[N+](CC)(CC)CCOc1cccc(OCC[N+](CC)(CC)CC)c1OCC[N+](CC)(CC)CC | inactive
19 | CN(C)C(=O)C(CCN1CCC(O)(c2ccc(Cl)cc2)CC1)(c1ccccc1)c1ccccc1 | inactive
20 | NC(=O)OCC(COC(N)=O)c1ccccc1 | inactive

Row | Compound | Potency
21 | Fc1ccc([C@@H]2CCNC[C@H]2COc2ccc3c(c2)OCO3)cc1 | inactive
22 | NC(=O)NO | 0.235 µM (active)
23 | NCCS(=O)(=O)O | inactive
24 | COc1cc2c(c(OC)c1OC)-c1ccc(OC)c(=O)cc1[C@@H](NC(C)=O)CC2 | inactive
25 | CCOC(=O)Nc1ccc(NCc2ccc(F)cc2)nc1N | 18.7 µM (active)
26 | CCCCc1oc2ccccc2c1C(=O)c1cc(I)c(OCCN(CC)CC)c(I)c1 | 18.7 µM (active)
27 | CN(CCOc1ccc(NS(C)(=O)=O)cc1)CCc1ccc(NS(C)(=O)=O)cc1 | inactive
28 | COC(=O)Nc1nc2ccc(C(=O)c3cccs3)cc2[nH]1 | 0.001 µM (active)
29 | C[C@@H]1CC(=O)NN=C1c1ccc(NN=C(C#N)C#N)cc1 | inactive
30 | O=C1c2c(O)ccc(O)c2C(=O)c2c(NCCNCCO)ccc(NCCNCCO)c21 | 20.9 µM (active)
31 | COc1ccc2[nH]cc(CCNC(C)=O)c2c1 | inactive
32 | Cc1cn([C@H]2C=C[C@@H](CO)O2)c(=O)[nH]c1=O | inactive
33 | O=C(CCCN1CCC(O)(c2ccc(Cl)cc2)CC1)c1ccc(F)cc1 | 16.6 µM (active)
34 | Cc1ccccc1N1C(=O)c2cc(S(N)(=O)=O)c(Cl)cc2NC1C (stereo not given) | inactive
35 | CN1CCC(=C2c3ccccc3C=Cc3ccccc32)CC1 | inactive
36 | Nc1c2c(nc3ccccc13)CCCC2 | inactive
37 | CC1(C)O[C@H]2CC(=O)OC[C@]23[C@H]2CC[C@@]4(C)[C@H](c5ccoc5)OC(=O)[C@H]5O[C@]54[C@]2(C)C(=O)C[C@@H]13 | inactive
38 | Cc1cc(C(C)(C)C)cc(C)c1CC1=NCCN1 | inactive
39 | CN(C)c1nc(N(C)C)nc(N(C)C)n1 | inactive
40 | Cc1cn([C@H]2C[C@H](N=[N+]=[N-])[C@@H](CO)O2)c(=O)[nH]c1=O | inactive
